Results on eleven molecules are retold here after PubChem BioAssay (Tox21).

Assay [1] is described as follows: qHTS assay to identify small molecule antagonists of the retinoid-related orphan receptor gamma (ROR-gamma) signaling pathway - cell viability counter screen (AID 1159520). Also: nearly all actives have a fitted effect of over 50% in size. Also: potency is read from the fitted curve at half-maximal effect. The method in brief:
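Tet-on ROR gamma CHO cells (1,000/well) were plated 4 hr, given compounds in DMSO for 2 hr at 37 C, then induced with 1 uM final doxycycline for 16 hr. Viability was read as ATP by CellTiter-Glo luminescence after 30 min.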
(Quantitative high-throughput screening tests each substance at several concentrations.)

In assay [2] the target is Nuclear receptor ROR-gamma (Homo sapiens) (UniProt P51449). Put plainly: qHTS assay to identify small molecule antagonists of the retinoid-related orphan receptor gamma (ROR-gamma) signaling pathway (AID 1159521; also: nearly all actives have a fitted effect of over 50% in size; also: potency is read from the fitted curve at half-maximal effect). The method in brief: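 CHO Tet-on RORγ, RORE-luc reporter. Cpd 2 h pre-incubation, then dox hyclate 1 uM final, 16 h, 37 C/5% CO2. ONE-Glo luminescence; decrease = antagonist.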

A short description of assay [3]: qHTS assay to identify small molecule agonists of the AP-1 signaling pathway - cell viability counter screen (AID 1159525; calls by dose curve; also: nearly all actives have a fitted effect of over 55% in size; also: potency is read from the fitted curve at half-maximal effect). The essentials:
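Each titration point was normalised to DMSO and tetra n-octyl ammonium bromide controls. The read was Cell Titer Glo luminescence after 30 min at RT, following 5 h compound exposure of ME-180 AP-1-bla cells at 37 °C.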

The nature of assay [4]: qHTS assay to identify small molecule agonists of the AP-1 signaling pathway (AID 1159526; calls by dose curve; also: % is scaled to controls: 0 for no effect and ±100 for the full control effect).
The target of assay [5] is Retinoic acid receptor RXR-alpha (Homo sapiens) (UniProt P19793). Put plainly: qHTS assay to identify small molecule agonists of the RXR signaling pathway (AID 1159527; calls by dose curve; also: nearly all actives have a fitted effect of over 35% in size; also: potency is read from the fitted curve at half-maximal effect). The method in brief: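 Read-out: beta-lactamase FRET ratio (405 nm excitation, 460 and 530 nm emission) after 2 hr substrate loading at room temperature. Cells were RXR-alpha-UAS-bla HEK 293T treated with compounds for 16 hr in 2% charcoal-stripped FBS medium.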
Sequence of Retinoic acid receptor RXR-alpha (Homo sapiens) (P19793 whole entry, looked up): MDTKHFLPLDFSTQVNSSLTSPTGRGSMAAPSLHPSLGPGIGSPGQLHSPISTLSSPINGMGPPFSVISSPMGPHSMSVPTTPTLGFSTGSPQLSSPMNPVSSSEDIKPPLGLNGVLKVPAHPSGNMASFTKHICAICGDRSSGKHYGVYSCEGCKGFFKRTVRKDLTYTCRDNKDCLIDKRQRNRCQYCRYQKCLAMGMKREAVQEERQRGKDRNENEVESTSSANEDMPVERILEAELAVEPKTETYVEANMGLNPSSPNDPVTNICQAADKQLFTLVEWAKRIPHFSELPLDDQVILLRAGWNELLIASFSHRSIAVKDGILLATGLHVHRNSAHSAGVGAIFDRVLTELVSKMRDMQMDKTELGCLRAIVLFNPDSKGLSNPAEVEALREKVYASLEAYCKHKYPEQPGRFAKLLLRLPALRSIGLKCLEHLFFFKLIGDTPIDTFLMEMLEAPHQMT

Assay [6] can be described thus: qHTS assay to identify small molecule antagonists of the retinoid acid receptor (RAR) signaling pathway - cell viability counter screen (AID 1159551). Also: nearly all actives have a fitted effect of over 35% in size. Also: potency is read from the fitted curve at half-maximal effect. The method in brief:
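Cytotoxicity counter screen: ATP content quantified by CellTiter-Glo luminescence in C3RL4 cells treated 6 hr at 37 C with compound and retinol (1 uM final). Cells plated at 1,000/well and cultured overnight before dosing.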

Assay [7] in a line: qHTS assay to identify small molecule agonists of the RXR signaling pathway - cell viability counter screen (AID 1159529). Also: series mostly up to about 77 µM; % is scaled to controls: 0 for no effect and ±100 for the full control effect; nearly all actives have a fitted effect of over 50% in size. The essentials:
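HEK 293T RXRa-bla cells, 2% CS-FBS; 5 h settle; cpd 16 h 37 C, 5% CO2; CellTiter-Glo 30 min RT, luminescence. Tetraoctyl ammonium bromide as positive control.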

Assay [8] is described as follows: qHTS assay to identify small molecule antagonists of the retinoic acid receptor (RAR) signaling pathway (AID 1159552; also: nearly all actives have a fitted effect of over 50% in size; also: potency is read from the fitted curve at half-maximal effect). The essentials:
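Cells of the C3RL4 line were seeded, incubated overnight, then dosed with compounds in DMSO followed immediately by retinol (1 uM final). Six hours later luciferase detection reagent went in; signal was measured after 30 min at RT.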

Assay [9] is described as follows: qHTS assay to identify small molecule agonists of the peroxisome proliferator-activated receptor delta (PPARd) signaling pathway - cell viability counter screen (AID 743211). Also: nearly all actives have a fitted effect of over 55% in size. Also: potency is read from the fitted curve at half-maximal effect. The method in brief:
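HEK293H PPARd-bla, 3000 cells/well; 5 h preincubation 37C/5% CO2; cpd in DMSO, 17 h 37C; B/G FRET substrate 2 h RT; CellTiter-Glo 30 min RT, luminescence.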

The nature of assay [10]: qHTS assay to identify small molecule antagonists of the peroxisome proliferator-activated receptor delta (PPARd) signaling pathway - cell viability counter screen (AID 743213). Also: nearly all actives have a fitted effect of over 50% in size. Also: potency is read from the fitted curve at half-maximal effect. The method in brief: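 CellTiter-Glo was added to PPARd-bla HEK293H wells following 17 h compound treatment in the presence of 300 nM L165041. Luminescence was recorded after 30 min at room temperature.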

Assay [11] has as its target Bile acid receptor (Homo sapiens) (UniProt Q96RI1). Nature of the assay: qHTS assay to identify small molecule antagonists of the farnesoid-X-receptor (FXR) signaling pathway (AID 743217; active = well fitted inhibition curve with a large enough effect in the signal ratio in the repeat runs, not every such curve was filed as active; the % refers to the signal ratio; also: % is scaled to controls: 0 for no effect and ±100 for the full control effect). The essentials: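 Antagonist mode: chenodeoxycholic acid at 50 uM final stimulates a UAS-driven beta-lactamase reporter in HEK 293T FXR-bla cells during 16 h, 37C compound exposure. Read-out is FRET substrate fluorescence after 2 h at room temperature.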

The nature of assay [12]: qHTS assay to identify small molecule agonists of the farnesoid-X-receptor (FXR) signaling pathway - cell viability counter screen (AID 743218). Also: nearly all actives have a fitted effect of over 45% in size. Also: potency is read from the fitted curve at half-maximal effect. The method in brief: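 Viability counter screen in the same wells: CellTiter-Glo luminescence, 30 min room-temperature incubation, measured after the beta-lactamase read. Cells were GeneBLAzer FXR-UAS-bla HEK 293T, compound-treated 16 h at 37C.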

For assay [13], the target named is Bile acid receptor (Homo sapiens) (UniProt Q96RI1). Put plainly: qHTS assay to identify small molecule agonists of the farnesoid-X-receptor (FXR) signaling pathway (AID 743220; active = well fitted activation curve with a large enough effect in the signal ratio in the repeat runs, not every such curve was filed as active; the % refers to the signal ratio; also: % is scaled to controls: 0 for no effect and ±100 for the full control effect). The essentials: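 FXR-UAS-bla HEK 293T cells carrying a UAS-driven beta-lactamase reporter were plated for 5 h at 37C/5% CO2, then exposed to DMSO-dissolved Tox21 10K compounds for 16 h at 37C. A LiveBLAzer B/G FRET substrate was loaded for 2 h at room temperature before fluorescence reading.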
Sequence of Bile acid receptor (Homo sapiens) (Q96RI1 whole entry, looked up): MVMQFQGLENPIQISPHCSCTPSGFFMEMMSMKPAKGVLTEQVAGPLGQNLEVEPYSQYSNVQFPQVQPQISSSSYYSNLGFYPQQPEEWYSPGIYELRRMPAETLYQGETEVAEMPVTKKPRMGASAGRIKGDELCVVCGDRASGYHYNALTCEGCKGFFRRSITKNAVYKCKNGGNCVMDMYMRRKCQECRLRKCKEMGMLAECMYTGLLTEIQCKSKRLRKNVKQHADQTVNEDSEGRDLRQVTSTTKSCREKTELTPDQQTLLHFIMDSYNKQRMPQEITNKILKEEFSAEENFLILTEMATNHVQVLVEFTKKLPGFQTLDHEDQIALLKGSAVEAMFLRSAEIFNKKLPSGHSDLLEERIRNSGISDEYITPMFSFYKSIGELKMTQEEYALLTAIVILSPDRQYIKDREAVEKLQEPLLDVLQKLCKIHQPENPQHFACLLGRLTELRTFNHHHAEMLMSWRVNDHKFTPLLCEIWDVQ

Assay [14] is described as follows: qHTS assay to identify small molecule antagonists of the farnesoid-X-receptor (FXR) signaling pathway - cell viability counter screen (AID 743221; active = well fitted cell-killing curve with a large enough effect in the repeat runs, not every such curve was filed as active; also: nearly all actives have a fitted effect of over 50% in size; also: potency is read from the fitted curve at half-maximal effect). The method in brief:
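Luminescence from CellTiter-Glo measures cytotoxicity in GeneBLAzer FXR-UAS-bla HEK 293T cells. Cells were exposed to compounds with 50 uM chenodeoxycholic acid (final) for 16 h at 37 C, in wells also used for the reporter readout.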

In assay [15] the target is Vitamin D3 receptor (Homo sapiens) (UniProt P11473). Nature of the assay: qHTS assay to identify small molecule agonists of the vitamin D receptor (VDR) signaling pathway (AID 743222; calls by dose curve; also: % is scaled to controls: 0 for no effect and ±100 for the full control effect). The method in brief:
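Agonist mode, beta-lactamase reporter: fluorescence from LiveBLAzer B/G FRET substrate (2 h, room temperature) read after 16 h compound treatment at 37 C of VDR-bla cells, which were pre-incubated 4 h after seeding.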

Assay [16] in a line: qHTS assay to identify small molecule agonists of the vitamin D receptor (VDR) signaling pathway - cell viability counter screen (AID 743224). Also: nearly all actives have a fitted effect of over 50% in size. Also: potency is read from the fitted curve at half-maximal effect. The essentials:
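Counter screen run in the same wells as the VDR-bla reporter assay: CellTiter-Glo luminescence, 30 min at room temperature, after 16 h compound treatment at 37C of cells pre-plated for 4 h.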

A short description of assay [17]: qHTS assay to identify small molecule antagonists of the vitamin D receptor (VDR) signaling pathway - cell viability counter screen (AID 743225). Also: nearly all actives have a fitted effect of over 50% in size. Also: potency is read from the fitted curve at half-maximal effect. The method in brief:
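Read-out: CellTiter-Glo luminescence measured 30 min after reagent addition at room temperature. Cells were VDR-bla HEK 293T exposed 16 h at 37C, 5% CO2, to compound with 3 nM final calcitriol agonist.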

Records with an inconclusive call do not appear. Unmarked numbers belong to inactive results. Active and inactive are the calls of the source. Unless noted, calls follow the shape of the dose curve; as a rule, active = well fitted curve in the direction sought with a large enough effect in the repeat runs; inconclusive = weak or mixed curves; inactive = no such curve, though single readings can be large; an effect the other way counts as inactive or inconclusive.

Sequence of Vitamin D3 receptor (Homo sapiens) (P11473 whole entry, looked up): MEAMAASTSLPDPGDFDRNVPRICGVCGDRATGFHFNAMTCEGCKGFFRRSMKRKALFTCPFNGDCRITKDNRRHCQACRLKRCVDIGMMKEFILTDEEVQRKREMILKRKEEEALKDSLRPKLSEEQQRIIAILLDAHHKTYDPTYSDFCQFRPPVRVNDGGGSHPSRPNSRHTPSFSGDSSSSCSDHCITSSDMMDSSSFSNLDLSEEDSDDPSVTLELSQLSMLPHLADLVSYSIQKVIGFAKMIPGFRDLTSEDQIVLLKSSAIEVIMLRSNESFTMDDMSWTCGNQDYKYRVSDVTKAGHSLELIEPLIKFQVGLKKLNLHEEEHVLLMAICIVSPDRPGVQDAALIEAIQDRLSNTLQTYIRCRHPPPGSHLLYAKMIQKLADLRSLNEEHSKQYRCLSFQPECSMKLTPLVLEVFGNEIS

On to `C/C(=C\c1ccc(C(=O)O)cc1)c1ccc2c(c1)C(C)(C)CCC2(C)C`, for which the Potency entry in assay [1], in assay [2], in [3], in assay [4] and in assay [6] was “inactive” each time. Besides, the Potency in assay [5] is 0.952 µM (active).

Take `NCc1ccco1`: the Potency entry in assay [1], in [2], in assay [3], in assay [5], in [7] and in assay [6] was “inactive” in each case.

Consider `Clc1ccc2c(Cl)ccnc2c1`, for which the Potency result in assay [1], in assay [2], in assay [3], in assay [4], in assay [5] and in assay [7] was “inactive” throughout. Moreover, the Potency entry in assay [6] and in [8] was “inactive” in each case.

Turning to `CCN(CC)c1ccc(C=O)cc1`, the Potency entry in [1], in [2], in [3], in assay [4], in assay [7] and in assay [6] was “inactive” in each case. Further, in assay [8], the Potency entry is “inactive”.

For the molecule `CCOc1nc(F)cc2nc(S(=O)(=O)Nc3c(Cl)cccc3C(=O)OC)nn12`, the Potency entry in [1], in [2], in assay [3], in assay [4], in [5] and in assay [7] was “inactive” each time. In addition, the Potency entry in [6] and in assay [8] was “inactive” each time.

On to `COc1c(Br)cc(Br)c(C)c1Br`, for which the Potency entry in assay [9], in assay [10], in assay [11], in assay [12], in assay [14] and in [16] was “inactive” in each case. The Potency result in [17], in assay [1], in assay [2], in [3], in assay [4] and in assay [5] was “inactive” in each case. The Potency entry in [7] and in [6] was “inactive” each time. The result in assay [13] and in assay [15] was inactive.

`COc1cc(OC)nc(NC(=O)NS(=O)(=O)Nc2ccccc2C(=O)N(C)C)n1`: the Potency entry in assay [1], in assay [2], in assay [3], in assay [4], in assay [5] and in assay [7] was “inactive” each time. The Potency result in [6] was “inactive”.

In the case of `O=c1cc[nH]cc1`, the Potency entry in [1], in assay [2], in assay [3], in assay [4] and in assay [6] was “inactive” throughout.

With `Cn1ccnc1`, the Potency result in [1], in assay [2], in assay [3], in [4], in assay [5] and in assay [7] was “inactive” each time. Besides, the Potency entry in assay [6] is “inactive”.

In the case of `COc1cc2ncnc(Nc3cccc(Cl)c3)c2cc1OC`, the activity, negative = cytotoxicity in [1] is -2.63% [at 19 µM]. Moreover, the activity change, negative = inhibition in assay [2] is -11.5% [at 19 µM]. Also, the viability change, negative = cytotoxic in [3] is -9.86% [at 15.8 µM]. For the same molecule, in assay [5], the activation was -15.1% [at 15.8 µM]. Besides, the activity change, negative = cytotoxicity in assay [6] was 0.617% [at 19 µM].

In the case of `CN(C)CCOc1ccc(/C(=C(/CCCl)c2ccccc2)c2ccccc2)cc1`, the Potency in [9] was 14.5 µM (active); in assay [10], 10.3 µM (active); in assay [12], 20.5 µM (active); in assay [14], 40.9 µM (active); in assay [16], 12.9 µM (active); in [17], 12.9 µM (active). Moreover, the Potency was 51 µM (active) in assay [1]; 22.8 µM (active) in assay [2]; 36.4 µM (active) in [3]; 51 µM (active) in assay [6]; 57.2 µM (active) in [8].
